# Data: PubChem BioAssay AID463173 (ICCB-Longwood Screening Facility, Harvard Medical School, 2010)
# Screen size: about 52,000 compounds; about 4,300 (8.3%) were called active. Cut-off read from the data, not from the text of the source: active = survival mostly below about 52% (no sharp cut-off); inactive = mostly above about 56%. What follows is part of a selection rich in actives, with near analogues and random picks from the rest.
# System: DeltatarO mutant
# Experiment: S. aureus survival, RN4220 and DeltatarO strains – OD600, teichoic acid synthesis inhibitors, primary screen (AID 463173)
# Conditions: S. aureus RN4220 wild type/DeltatarO growth, OD600, 18 h, stronger effect = lower value, screened at 18.75 µg/mL (by protocol)
row,Structure (SMILES),survival
1,CCOc1ccc(CCNc2ncnc3onc(C)c23)cc1OCC,71% (inactive)
2,Cc1ccc(NC(=O)N2CCN(c3ccc(Cl)c(Cl)c3)CC2)cc1,102% (inactive)
3,O=C(CSc1cn(CC(=O)N2CCCCCC2)c2ccccc12)Nc1ccccc1F,77% (inactive)
4,CCOC(=O)c1ccc(NC(=O)c2ccc3c(c2)c(C)c(C)n3Cc2ccc(F)cc2)cc1,91% (inactive)
5,O=C(NC1CCCCC1)NC1CCN(Cc2nnnn2Cc2ccc3c(c2)OCO3)CC1,88% (inactive)
6,Cc1ccc(-n2nc3cc(C)c(NC(=O)c4ccc(-c5ccccc5)o4)cc3n2)cc1,46% (active)
7,COc1cc(OC)c(NC(=O)CC(c2cccs2)N2Cc3ccccc3C2=O)cc1Cl (centres undefined),92% (inactive)
8,Cn1c(C(O)c2ccccc2)n[nH]c1=S (centres undefined),93% (inactive)
9,Cc1cc2oc(C(=O)Nc3ccc(S(N)(=O)=O)cc3)cc(=O)c2cc1C,70% (inactive)
10,Cc1ccc(-c2nnc(Nc3ccc(O)cc3)c3ccccc23)cc1S(=O)(=O)N1CCOCC1,65% (inactive)
11,Cc1ccc(NC(=O)CSc2nc3ccccc3nc2Cc2ccccc2F)cc1F,107% (inactive)
12,O=C(NCCc1ccc(Cl)cc1)c1ccc(CS(=O)(=O)Cc2ccccc2F)o1,-1% (active)
13,COc1ccc(C)cc1NC(=O)c1ccc2c(=O)n3c(nc2c1)CCCCC3,65% (inactive)
14,Cc1ccc(Nc2nc3ccccc3c3nncn23)cc1C,-4% (active)
15,CCOC(=O)c1c(NC(=O)c2cc3ccccc3c(=O)o2)sc2c1CCC(C(C)(C)C)C2 (centres undefined),53% (inactive)
16,CC(=O)Nc1ccc(C2=CSC3=NCCN23)cc1,82% (inactive)
17,Cc1cccc(C)c1NS(=O)(=O)c1ccc2c(c1)[C@H]1C=CC[C@H]1[C@@H](c1ccc(Cl)cc1)N2,53% (inactive)
18,NS(=O)(=O)c1ccc(NC(=O)CCn2c(=O)oc3ccccc32)cc1,73% (inactive)
19,CCC(C)c1ccc(OCC(=O)Nc2cccc(-c3nc4ncccc4o3)c2)cc1 (centres undefined),19% (active)
20,Cc1ccc2c(CNCCc3ccco3)c(C(=O)O)n(Cc3ccc(F)cc3)c2c1,59% (inactive)
21,CCCNC(=O)CSc1nc(-c2ccccc2)cc(C(F)(F)F)n1,77% (inactive)
22,CN(C1CCCCC1)S(=O)(=O)c1ccc2c(c1)c(=O)c(C(=O)NCCc1ccccc1)cn2C,79% (inactive)
23,Cc1cccc2nc(-c3ccccn3)c(Nc3ccccc3)n12,24% (inactive)
24,NC(=O)c1c(NC(=O)c2noc3c2CCCC3)sc2c1CCCC2,40% (active)

row,Structure (SMILES),survival
1,Cc1ccc(Cl)cc1NC(=O)c1oc2ccc(S(=O)(=O)N3CCCCC3)cc2c1C,74% (inactive)
2,COc1ccc(Cn2ccc3nc(C)c(C(=O)N4CCN(c5ccccc5OC)CC4)cc3c2=O)cc1,102% (inactive)
3,COc1ccccc1Oc1nc2c(c(=O)n(C)c(=O)n2C)n1Cc1cccc(Br)c1,40% (active)
4,CN(C)c1ccc(CNC(=O)c2cccc(NC(=O)N3CCSc4ncccc43)c2)cc1,94% (inactive)
5,COc1ccc(N2CC(NC(=O)c3ccc(S(=O)(=O)N4CCCC4)cc3)CC2=O)cc1 (centres undefined),112% (inactive)
6,Cc1c(Cl)cccc1NC(=O)c1ccc(C(=O)Nc2cccc(Cl)c2C)cc1,81% (inactive)
7,COCCOC(=O)c1c(-c2ccccc2)c(-c2ccccc2)nn(C)c1=O,65% (inactive)
8,COc1ccc(C(=O)COC(=O)c2cc(-c3cccs3)nc3ccccc23)cc1,58% (inactive)
9,COc1ccc(Nc2oc(-c3ccc(COc4cccc(C)c4)o3)nc2C#N)cc1,109% (inactive)
10,COc1cc(-c2cc3n(C)c(C)c(CCC(=O)O)c(=O)n3n2)cc(OC)c1OC,94% (inactive)
11,COc1ccc(-c2cc(C(F)(F)F)n3nc(C)c(-c4ccccc4)c3n2)cc1OC,69% (active)
12,COC(=O)c1sc2cccc(F)c2c1S(=O)(=O)Nc1cc(OC)cc(OC)c1,8% (active)
13,COc1ccc2c(c1)N(C)/C(=C1/SC(=O)N(c3ccccc3)C1=O)S2,94% (inactive)
14,Cc1cccc(N(C)S(=O)(=O)c2cc3[nH]c(=O)c(=O)[nH]c3cc2C)c1,88% (inactive)
15,CCOC(=O)c1c(NC(=O)c2cc(-c3ccc(OC)cc3)on2)sc(C)c1C,45% (active)
16,CCCCn1c(=NC(=O)c2c(-c3c(F)cccc3Cl)noc2C)c(C(=O)OCC)cc2c(=O)n3ccccc3nc21,170% (inactive)
17,Cc1cccc(Cn2c(SCc3ccc(C(=O)NCc4ccccc4F)cc3)nc3cccnc32)c1,98% (inactive)
18,COc1ccc2nc(NC(=O)c3nc(SCc4cccc(C)c4)ncc3Cl)sc2c1,37% (active)
19,Cc1nn(-c2ccccc2)c(OC(=O)C(C)C)c1Sc1ccc(Cl)cc1,36% (active)
20,CNS(=O)(=O)c1cc(-c2nnc(Nc3cc(C)ccc3C)c3ccccc23)ccc1C,69% (inactive)
21,Cc1cccc(N2CCN(C(c3ccccc3)c3nnc(-c4ccccc4F)o3)CC2)c1C (centres undefined),58% (inactive)
22,O=C(Nc1cc(C(F)(F)F)ccc1Cl)c1ccc2c(c1)CCN2S(=O)(=O)c1ccccc1,48% (inactive)
23,COc1ccc(CNC(=O)CN2CCSc3ccccc32)c(OC)c1,120% (inactive)
24,Cc1ccc(CNC(=O)CCc2nc3cccnc3n2Cc2ccccc2)cc1,74% (inactive)

row,Structure (SMILES),survival
1,Cc1ccc(Cl)cc1N1CCN(C(=O)CCSCc2ccccc2F)CC1,89% (inactive)
2,FC(F)(F)c1ccc2c(c1)ncc1c(-c3ccccc3)nn(-c3ccccc3)c12,125% (inactive)
3,CCOC(=O)c1cc2c(=O)n3ccccc3nc2n(CC2CCCO2)c1=NC(=O)c1ccccc1OCC (centres undefined),51% (inactive)
4,CCn1c(C)c(C2N3CC4(C)CN2CC(C)(C3)C4=O)c2ccccc21 (centres undefined),92% (inactive)
5,COc1ccccc1/C=C/C(=O)Nc1nc2n(n1)C(c1ccc(F)cc1)C=C(c1ccccc1)N2 (centres undefined),65% (inactive)
6,COc1cccc(CNC(=O)c2cc3cccc4c3n2CC(C)S4)c1OC (centres undefined),84% (inactive)
7,CCOC(=O)CN(Cc1ccccc1)C(C(=O)NC1CCCCC1)c1ccc(C)cc1 (centres undefined),-3% (active)
8,CCC(Sc1nc2ccccc2c2nc(CCn3c(C)nc4ccccc43)nn12)C(=O)Nc1ccc(F)cc1 (centres undefined),67% (inactive)
9,COc1cccc(CSc2nc3cc(OC)c(OC)cc3c3nc(CCn4nc(C)cc4C)nn23)c1,60% (active)
10,COc1ccccc1C(=O)N1c2ccccc2C(C)(c2ccc(Cl)cc2)CC1(C)C (centres undefined),0% (active)
11,O=C(Nc1noc2ccccc12)c1c(F)cccc1F,87% (inactive)
12,O=C(Nc1cccc(F)c1F)C1CCN(c2ncccn2)CC1,62% (inactive)
13,CCN1CCN(c2cc(C)c3cc(NC(=O)c4cccc(C(F)(F)F)c4)ccc3n2)CC1,63% (inactive)
14,O=C(CC(c1cccs1)N1Cc2ccccc2C1=O)Nc1ccc(Cl)cc1 (centres undefined),131% (inactive)
15,COc1ccc(CCNC(=O)c2cccc(Nc3nc4ccccc4nc3-n3nc(C)cc3C)c2)cc1OC,91% (inactive)
16,O=C(CCCn1c2ccccc2c(=O)c2ccccc21)Nc1cccc(Cl)c1,27% (active)
17,Fc1ccc(C(c2nnc(-c3ccccc3)o2)N2CCN(c3ccccc3)CC2)c(Cl)c1 (centres undefined),84% (inactive)
18,CCOC(=O)c1sc(N/C=C(\C#N)c2nc3cc(Cl)ccc3o2)c(C#N)c1C,81% (inactive)
19,CCOc1cc(/C=C(\C#N)C(=O)Nc2ccc(OC)cc2)ccc1OCc1cc(=O)n2nc(CC)sc2n1,55% (active)
20,O=C(Cn1ncc2c3ccccc3n(Cc3cccc(Cl)c3)c2c1=O)Nc1ccc(F)cc1F,103% (inactive)
21,COc1ccc(Cl)cc1NC(=O)COC(=O)CC(C)(C)CC1=NS(=O)(=O)c2ccccc2N1,70% (inactive)
22,C/C(=N\NC(=O)c1cc2ccccc2cc1O)c1ccc(N)cc1,70% (inactive)
23,O=C(Nc1c(C(=O)Nc2ccc(F)cc2)oc2ccccc12)c1cc2ccccc2o1,47% (active)
24,COc1ccc(-c2nnc(SCC(=O)N(C)C3CCCCC3)o2)cc1OC,86% (inactive)

row,Structure (SMILES),survival
1,O=S(=O)(NCc1ccc(F)cc1)c1ccc2[nH]c3c(c2c1)CCCCC3,61% (inactive)
2,Cc1nn(-c2ccccc2)c2sc(C(=O)N(Cc3ccco3)C(C)C(=O)NC3CCCCC3)cc12 (centres undefined),60% (active)
3,CC(=O)c1ccc(NC(=O)Cn2cc(S(=O)(=O)Cc3cccc(Cl)c3)c3ccccc32)cc1,113% (inactive)
4,N#C/C(=C/c1ccccc1Cl)c1nc(-c2cc3ccccc3oc2=O)cs1,81% (inactive)
5,COc1ccc(CCNC(=O)CCn2c(=O)c3ccccc3n(Cc3ccc(Cl)cc3)c2=O)cc1OC,119% (inactive)
6,COC(=O)c1ccc(Cn2nc(-c3ccc(C)cc3)ccc2=O)cc1,133% (inactive)
7,COc1ccc(C(=O)Oc2c(Sc3ccc(C)cc3)c(C)nn2C(C)(C)C)c(OC)c1,49% (inactive)
8,CCOC(=O)C1CCCN(S(=O)(=O)c2ccc3c(c2)CCCN3C(C)=O)C1 (centres undefined),80% (inactive)
9,COc1ccc(-c2oc3ncn4nc(COc5ccccc5C)nc4c3c2-c2ccc(OC)cc2)cc1,79% (inactive)
10,N#Cc1ccccc1Cn1c(=O)n(-c2ccc(F)c(Cl)c2)c(=O)c2sccc21,112% (inactive)
11,Cc1ccc(CCNC(=O)c2c(C)oc3ncn(CC(C)C)c(=O)c23)cc1,119% (inactive)
12,CCOC(=O)c1cccc(NC(=O)NCc2ccc3c(c2)CCN3C(=O)c2ccccc2)c1,116% (inactive)
13,O=C(CSc1nc2c([nH]c3ccccc32)c(=O)n1-c1ccccc1)N1CCCC1,84% (inactive)
14,Cc1ccc(CNC(=O)CN2C(=O)C3CCCCN3c3ccc(C(=O)N(C)C)cc32)cc1 (centres undefined),88% (inactive)
15,O=C(NCc1ccccc1Cl)NCc1noc2ccccc12,45% (inactive)
16,Clc1ccccc1CNc1ncnc2c1nc1n2CCCC1,97% (inactive)
17,O=C(CSc1nc2ccccc2n1Cc1cccc(F)c1)N1CCN(c2ccc(F)cc2)CC1,64% (inactive)
18,Cc1ccc(CNC(=O)c2ccc(-c3nc(CS(=O)c4ccccc4)c(C)o3)cc2)cc1 (centres undefined),88% (inactive)
19,CCCCN(C)C(=O)CN1C(=O)CCn2nc(-c3cn(C)c4ccccc34)cc21,117% (inactive)
20,COC(=O)c1ccc(NC(=O)CC2C(=O)N(c3cccc(OC)c3)C(=O)N2Cc2cccc(OC)c2)cc1 (centres undefined),105% (inactive)
21,CN1C(=O)SC(Nc2ccccc2)C1=O (centres undefined),65% (inactive)
22,CCc1ccccc1NC(=O)Cn1nc(C(F)(F)F)c2c1CCCC2,77% (inactive)
